According to PubChem BioAssay:
Active and inactive are the calls of the source.

Experiments:
Albumin (Bos taurus) = Albumin (Bos taurus) (UniProt P02769); test: bovine serum albumin binders on microarray, profiling panel, artefact control for SMM control protein annotation, biochemical, small-molecule microarray, Alexa647 label, 635/667 nm fluorescence (AID 1118); details: BSA-A647 binding, fluorescence 635 nm, higher = more signal;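 further: score merges 667 nm emission intensity and signal-to-noise per printed compound spot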
Chain of Albumin (Bos taurus) (P02769 whole entry, looked up): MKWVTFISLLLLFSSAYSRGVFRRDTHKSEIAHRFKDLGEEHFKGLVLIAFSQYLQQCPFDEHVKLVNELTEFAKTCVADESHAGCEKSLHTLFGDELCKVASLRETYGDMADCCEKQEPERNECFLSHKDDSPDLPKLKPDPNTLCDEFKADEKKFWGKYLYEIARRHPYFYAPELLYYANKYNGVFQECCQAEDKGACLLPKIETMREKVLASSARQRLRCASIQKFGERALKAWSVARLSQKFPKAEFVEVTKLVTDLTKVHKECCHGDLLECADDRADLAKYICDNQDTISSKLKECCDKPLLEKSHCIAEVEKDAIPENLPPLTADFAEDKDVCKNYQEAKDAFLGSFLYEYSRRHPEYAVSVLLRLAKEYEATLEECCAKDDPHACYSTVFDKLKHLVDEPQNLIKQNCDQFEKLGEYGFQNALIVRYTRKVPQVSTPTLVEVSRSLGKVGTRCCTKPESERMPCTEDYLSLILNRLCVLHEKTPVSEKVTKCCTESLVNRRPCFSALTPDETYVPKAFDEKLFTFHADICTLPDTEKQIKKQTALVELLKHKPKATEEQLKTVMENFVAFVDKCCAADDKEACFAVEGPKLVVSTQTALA

[1] = small-molecule microarray binders of probe aXIP, primary screen, biochemical, NeuroSMM set, 635/667 nm fluorescence (AID 1119); details: higher = more signal, called active from +8 up or from −8 down;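 further: probe is the protein aXip251-270 applied at 1 µg/mL to compound-printed slides; binding of probe to printed compounds measured as 667 nm fluorescence plus signal to noise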
[2] = small-molecule binders of probe aNOTCH3, primary screen, biochemical, small-molecule microarray, 635/667 nm fluorescence (AID 1120); details: higher = more signal;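 further: probe is a biotin-tagged antibody raised against NOTCH3 rather than NOTCH3 protein; score merges spot fluorescence near 667 nm with spot signal to noise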
[3] = small-molecule binders of probe aNOTCH2, primary screen, biochemical, small-molecule microarray, 635/667 nm fluorescence (AID 1121); details: higher = more signal;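 further: score merges feature fluorescence read at 667 nm with its signal to noise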
[4] = biological target: Carbonic anhydrase 2 (Homo sapiens) (UniProt P00918); test: CAII small-molecule binders, profiling panel, biochemical, small-molecule microarray, Alexa647-labelled CAII (AID 1122); details: CAII-A647 binding fluorescence, higher = more signal
[5] = COS7 lysate on small-molecule microarray, probe aHis, 635 nm (AID 1123); details: COS7 cell lysate, fluorescence, higher = more signal;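 further: z-score combines 667nm fluorescence intensity with signal-to-noise per printed compound spot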
[6] = compound binding in COS7 lysate, probe aLAP1, primary screen, cell lysate, small-molecule microarray (AID 1124); details: probe aLAP1, fluorescence, higher = more signal;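 further: lysate comes from COS7 cells expressing LAP1 and is applied at 0.3 µg/mL; score merges spot fluorescence near 667 nm with signal-to-noise over triplicate slides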
Sam68 (KHDRBS1) = test: Sam68 small-molecule binders, primary screen, biochemical, small-molecule microarray, 635 nm fluorescence (AID 1125); details: small-molecule microarray binding, higher = more signal;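 further: score merges 667 nm channel intensity with signal to noise over triplicate slides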
[7] = test system: Chordin-like protein 2 (CHRDL2); test: CHRDL2 small-molecule binders, primary screen, biochemical, small-molecule microarray, 635 nm fluorescence (AID 1126); details: small-molecule microarray binding, fluorescence 635 nm; higher = more signal;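 further: printed compound slides probed with Chrdl2 protein at 4 µg/mL for 1 h at 4 C; score merges 667 nm emission intensity with signal to noise over three replicate slides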
[8] = biological target: Concanavalin-A (Canavalia ensiformis) (UniProt P02866); test: ConA small-molecule binders, primary screen, artefact control for SMM control protein annotation, biochemical, small-molecule microarray, Alexa647 label, 635 nm (AID 1127); details: ConA-A647 binding fluorescence, higher = more signal;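 further: z combines 667 nm emission intensity with signal-to-noise across three replicate slides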
Chain of Concanavalin-A (Canavalia ensiformis) (P02866 whole entry, looked up): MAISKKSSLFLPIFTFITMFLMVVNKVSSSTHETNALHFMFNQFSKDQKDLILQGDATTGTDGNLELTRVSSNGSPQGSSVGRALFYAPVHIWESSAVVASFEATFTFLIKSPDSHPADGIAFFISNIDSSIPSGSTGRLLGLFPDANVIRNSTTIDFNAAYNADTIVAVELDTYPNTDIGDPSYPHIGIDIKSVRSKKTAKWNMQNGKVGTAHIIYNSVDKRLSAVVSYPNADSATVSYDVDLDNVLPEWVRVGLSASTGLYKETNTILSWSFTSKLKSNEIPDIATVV

[9] = anti-His antibody binders, primary screen, artefact control for SMM control protein annotation, biochemical, small-molecule microarray, 635 nm fluorescence (AID 1128); details: anti-His Alexa647 antibody binding, higher = more signal;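 further: score merges feature fluorescence with signal-to-noise for each printed compound spot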
[10] = test system: Human papillomavirus type 1a E7 protein (residues 1-88); test: HPV1a E7 small-molecule binders, primary screen, biochemical, small-molecule microarray, residues 1-88, 635 nm (AID 1129); details: small-molecule microarray binding, fluorescence 635 nm; higher = more signal
[11] = biological target: Focal adhesion kinase 1 (Homo sapiens) (UniProt Q05397); test: small-molecule microarray binders of FAK, primary screen, biochemical, 635/667 nm fluorescence, BSA, DTT (AID 1130); details: PTK2 binding, 635 nm fluorescence, higher = more signal;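 further: composite of spot emission at 667 nm and signal to noise over triplicate slides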
Chain of Focal adhesion kinase 1 (Homo sapiens) (Q05397 whole entry, looked up): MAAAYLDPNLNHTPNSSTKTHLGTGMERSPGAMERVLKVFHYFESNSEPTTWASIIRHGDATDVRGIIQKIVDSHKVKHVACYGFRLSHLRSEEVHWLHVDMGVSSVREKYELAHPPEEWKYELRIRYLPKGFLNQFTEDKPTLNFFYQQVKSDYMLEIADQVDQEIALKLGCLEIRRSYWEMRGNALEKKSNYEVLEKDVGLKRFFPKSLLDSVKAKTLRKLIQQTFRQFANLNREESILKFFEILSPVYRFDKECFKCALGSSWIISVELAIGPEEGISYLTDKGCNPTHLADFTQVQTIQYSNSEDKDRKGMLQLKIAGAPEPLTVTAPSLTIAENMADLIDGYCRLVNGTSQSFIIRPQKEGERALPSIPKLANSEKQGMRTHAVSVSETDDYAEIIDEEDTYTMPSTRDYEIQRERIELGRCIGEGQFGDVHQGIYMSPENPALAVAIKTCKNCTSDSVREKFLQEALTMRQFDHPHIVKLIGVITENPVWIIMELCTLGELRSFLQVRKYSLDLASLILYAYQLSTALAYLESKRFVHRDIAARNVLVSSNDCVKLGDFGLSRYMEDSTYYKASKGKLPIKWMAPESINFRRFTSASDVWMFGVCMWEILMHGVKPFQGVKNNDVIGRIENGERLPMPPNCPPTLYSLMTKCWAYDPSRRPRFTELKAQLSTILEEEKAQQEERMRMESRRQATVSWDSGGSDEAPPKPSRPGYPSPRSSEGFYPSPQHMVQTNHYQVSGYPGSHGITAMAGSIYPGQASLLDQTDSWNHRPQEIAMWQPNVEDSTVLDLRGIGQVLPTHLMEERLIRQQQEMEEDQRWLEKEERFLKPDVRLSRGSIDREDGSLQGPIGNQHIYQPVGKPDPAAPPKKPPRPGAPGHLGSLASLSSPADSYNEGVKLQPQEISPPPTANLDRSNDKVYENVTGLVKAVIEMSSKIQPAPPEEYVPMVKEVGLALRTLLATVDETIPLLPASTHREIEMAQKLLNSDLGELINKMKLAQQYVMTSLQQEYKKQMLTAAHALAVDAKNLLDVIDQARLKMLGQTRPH

[12] = test system: Fibrinogen (Alexa647-labelled); test: fibrinogen binders on compound microarrays, profiling panel, artefact control for SMM control-protein annotation, biochemical, small-molecule microarray, 635/667 nm fluorescence (AID 1131); details: fibrinogen-A647 binding fluorescence, higher = more signal;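 further: z-score merges 667 nm fluorescence with per-spot signal-to-noise over triplicate slides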
[13] = biological target: Follistatin (Homo sapiens) (UniProt P19883); test: follistatin binders on small-molecule microarrays, primary screen, biochemical, small-molecule microarray, 635/667 nm fluorescence (AID 1132); details: FST binding, 635 nm fluorescence, higher = more signal
Chain of Follistatin (Homo sapiens) (P19883 whole entry, looked up): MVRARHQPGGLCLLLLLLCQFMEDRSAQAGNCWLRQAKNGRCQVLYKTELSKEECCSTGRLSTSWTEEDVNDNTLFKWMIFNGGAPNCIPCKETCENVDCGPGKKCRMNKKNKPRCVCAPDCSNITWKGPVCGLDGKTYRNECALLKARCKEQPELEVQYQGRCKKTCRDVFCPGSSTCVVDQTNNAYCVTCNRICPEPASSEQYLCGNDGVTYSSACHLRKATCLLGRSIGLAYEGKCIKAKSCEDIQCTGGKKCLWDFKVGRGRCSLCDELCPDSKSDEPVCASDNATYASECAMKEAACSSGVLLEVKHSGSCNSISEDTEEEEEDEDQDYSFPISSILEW

[14] = biological target: Fibroblast growth factor 2 (Homo sapiens) (UniProt P09038); test: FGF2 binders on small-molecule microarrays, primary screen, biochemical, small-molecule microarray, 635/667 nm fluorescence (AID 1133); details: small-molecule microarray binding, FGF2, fluorescence 635/667; higher = more signal
Chain of Fibroblast growth factor 2 (Homo sapiens) (P09038 whole entry, looked up): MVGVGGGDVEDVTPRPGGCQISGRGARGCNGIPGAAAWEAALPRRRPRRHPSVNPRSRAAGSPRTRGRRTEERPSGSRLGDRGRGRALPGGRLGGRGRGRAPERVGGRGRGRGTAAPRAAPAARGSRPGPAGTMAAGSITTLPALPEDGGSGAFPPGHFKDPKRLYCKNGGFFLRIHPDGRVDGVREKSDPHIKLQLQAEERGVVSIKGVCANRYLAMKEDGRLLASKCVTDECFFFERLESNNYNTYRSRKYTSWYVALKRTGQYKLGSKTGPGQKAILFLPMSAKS

[15] = mitochondrial membrane potential change in A549 cells, profiling panel, cell-based, JC-1 fluorescence, basal, 24 h, 100 nL (AID 1138); details: higher = more signal;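 further: A549 lung adenocarcinoma cells under basal conditions with no added stimulus; test concentration not given here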
Lefty1 = Lefty1 binders on small-molecule microarrays, primary screen, biochemical, small-molecule microarray, 635/667 nm fluorescence (AID 1139); details: small-molecule microarray binding, fluorescence 635/667; higher = more signal
[16] = test system: wheat germ agglutinin (Triticum aestivum), Alexa647-labelled; test: wheat germ agglutinin binders on compound microarrays, profiling panel, artefact control for SMM control-protein annotation, biochemical, small-molecule microarray, 635/667 nm fluorescence (AID 1140); details: WGA-A647 binding, 635 nm fluorescence, higher = more signal;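 further: score merges 667 nm feature emission with signal to noise over triplicate slides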
[17] = biological target: Luciferin 4-monooxygenase (Photinus pyralis) (UniProt P08659); test: firefly luciferase enzyme inhibitors, primary screen, biochemical, luminescence, purified enzyme, 2006 set (AID 1141); details: SteadyGlo luminescence, 30 min, higher = more signal, called active from +8 up or from −8 down;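 further: cell-free assay with purified firefly luciferase at 100 ng per well in PBS; test concentration not given here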
Chain of Luciferin 4-monooxygenase (Photinus pyralis) (P08659 whole entry, looked up): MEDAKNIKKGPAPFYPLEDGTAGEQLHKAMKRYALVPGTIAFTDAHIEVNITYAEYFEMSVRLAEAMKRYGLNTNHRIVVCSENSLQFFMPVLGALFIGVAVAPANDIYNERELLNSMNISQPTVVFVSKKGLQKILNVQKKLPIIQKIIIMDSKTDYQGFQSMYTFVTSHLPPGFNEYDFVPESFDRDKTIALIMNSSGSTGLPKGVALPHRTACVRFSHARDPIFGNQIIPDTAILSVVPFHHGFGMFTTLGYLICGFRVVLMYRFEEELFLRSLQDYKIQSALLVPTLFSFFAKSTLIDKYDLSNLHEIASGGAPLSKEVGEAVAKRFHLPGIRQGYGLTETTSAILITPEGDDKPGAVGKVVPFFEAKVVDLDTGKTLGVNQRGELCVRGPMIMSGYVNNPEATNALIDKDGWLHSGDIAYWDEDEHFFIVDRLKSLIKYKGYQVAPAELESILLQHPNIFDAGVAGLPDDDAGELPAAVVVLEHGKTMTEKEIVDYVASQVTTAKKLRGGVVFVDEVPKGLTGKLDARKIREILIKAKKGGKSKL

Row | Compound | composite z-score (Albumin (Bos taurus)) | composite Z-score [1] | composite z-score [2] | composite z-score [3] | composite z-score [4] | composite z-score [5] | composite z-score [6] | composite z-score (Sam68 (KHDRBS1)) | composite z-score [7] | composite z-score [8] | composite z-score [9] | composite z-score [10] | composite z-score [11] | composite z-score [12] | composite z-score [13] | composite z-score [14] | z-score [15] | composite z-score (Lefty1) | composite z-score [16] | z-score [17]
1 | CC(=O)OC[C@H]1O[C@H](CC=NO[C@H](C)c2cn([C@@H]3COC[C@H]3O)nn2)C=C[C@@H]1OC(C)=O | 0.834 | 0.195 (inactive) | -0.182 | -0.153 | -0.0556 | -0.426 | -0.16 | -0.378 | 0.85 | -0.152 | 0.606 | 0.179 | -0.0621 | 0.897 | 0.356 | 0.396 | -0.17 | 0.42 | -0.0712 | -0.63 (inactive)
2 | COc1ccc(OC[C@H]2CN3[C@@H](CC[C@@H](C)[C@@H]3c3ccc(Br)cc3)C(=O)O2)cc1 | 0.197 | 0.281 (inactive) | -0.25 | -0.13 | -0.657 | -0.239 | 0.254 | 0.592 | 0.464 | 0.297 | 0.0994 | -0.023 | -0.305 | -0.0163 | 0.385 | 0.042 | -0.124 | 0.664 | -0.108 | -1.55 (inactive)
3 | O=C1C[C@@H](O)[C@@H](O)[C@@H]2[C@@H]3C(=O)N(C4CCCCC4)C(=O)[C@@H]3CC[C@@H]12 | 0.337 | -0.228 (inactive) | -0.104 | -0.198 | 0.167 | 0.798 | -0.244 | 0.546 | 0.36 | 0.448 | 0.69 | 0.54 | -0.0599 | 0.705 | 0.373 | 0.134 | 0.457 | 0.66 | 0.282 | 0.137 (inactive)
4 | CCN1C(=O)[C@H]2[C@H]3[C@H](O)[C@H](O)CC(=NO[C@H](C)c4cn([C@@H]5COC[C@H]5O)nn4)[C@@H]3CC[C@H]2C1=O | 0.0418 | -0.115 (inactive) | -0.0948 | -0.04 | -0.281 | 0.151 | -0.0932 | 0.126 | 0.244 | -0.0703 | -1.33 | -0.0712 | 0.339 | 0.178 | -0.537 | 0.092 | -0.444 | 0.371 | -0.215 | 0.846 (inactive)
5 | CC(C)=CCCC(C)=CCON=C1C[C@@H](O)[C@@H](O)[C@@H]2[C@@H]3C(=O)N(Cc4ccc5c(c4)OCO5)C(=O)[C@@H]3CC[C@H]12 | 0.0686 | -0.16 (inactive) | 0.0568 | 0.428 | 0.389 | 1.17 | 0.206 | 0.945 | 0.957 | -0.0491 | 0.364 | 0.838 | -0.0613 | 0.855 | 0.779 | 0.613 | -0.564 | 1.04 | 0.793 | 0.497 (inactive)
6 | COC(=O)[C@@H]1CC[C@H](C)[C@@H](c2ccc(Br)cc2)N1C[C@H](O)CN=[N+]=[N-] | 0.0539 | 0.486 (inactive) | -0.0219 | -0.12 | -0.109 | 0.653 | 0.475 | -0.0747 | 0.101 | -0.35 | 0.383 | -0.459 | 0.709 | 0.118 | -0.117 | 0.0395 | -0.821 | 0.17 | 0.162 | -0.169 (inactive)
7 | COc1cccc([C@H]2Oc3ccc(OC)cc3C(=NO[C@@H](C)c3cc(-c4c(C)cc(C)cc4C)no3)[C@@H]2O)c1 | -1.31 | -0.238 (inactive) | -0.305 | -0.155 | 0.108 | -0.552 | 0.843 | -0.156 | -0.861 | -1.57 | -0.314 | -0.358 | -0.364 | -1.51 | -2.57 | -2.11 | 0.611 | -2.4 | -0.52 | 0.995 (inactive)
8 | COc1ccc(OC[C@@H](CO)OC)cc1 | -0.151 | 0.675 (inactive) | -0.0865 | -0.118 | -0.148 | -0.206 | -0.295 | 0.14 | 0.175 | 0.0261 | 0.324 | 0.0896 | 0.172 | 0.227 | 0.649 | 0.205 | 0.754 | 0.356 | -0.254 | -0.531 (inactive)
9 | C=CC[C@@H]1C=C[C@H](ON=C2C[C@@H](O)[C@@H](O)[C@@H]3[C@@H]4C(=O)N(CC)C(=O)[C@@H]4CC[C@@H]23)[C@@H](CO)O1 | -0.873 | -0.116 (inactive) | -0.16 | -0.237 | 0.452 | 0.429 | -0.289 | -0.444 | -0.0673 | -1.18 | -2.3 | -1.1 | 0.382 | -1.15 | -0.707 | 0.119 | -0.992 | 0.158 | -1.41 | 1.3 (inactive)
10 | C[C@]12CCC3c4ccc(OCC5CO5)cc4CCC3C1CC[C@@H]2O (stereo not given in full) | 0.754 | 0.257 (inactive) | -0.0932 | 0.0365 | 0.646 | 0.528 | 0.414 | 0.759 | 0.118 | 0.961 | 1.19 | 1.14 | 0.492 | 1 | 0.137 | -0.2 | 4.51 | -0.005 | 1.05 | -0.466 (inactive)
